According to PubChem BioAssay AID1159580 (chemical genetic matrix, 2015):
Values joined by “and” are separate entries in the source; they are usually repeats but may differ in a detail not shown here. Identical values can stand only once. Hit rate of the full screen: of about 5,500 compounds, about 2,000 (36%) were called active. Inconclusive results (about 18%) are left out. No stated cut-off is given here; in the data, active means normalized growth mostly below about 0.91 (no sharp cut-off); inconclusive means no clear call, values can overlap the other calls; inactive means mostly above about 0.92. This is one part of the list.

Assay: chemical genetic growth profiling, strain panel (AID 1159580);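 further: tested at 20 µM; growth read once vehicle control cultures reached saturation at 30 °C; 1 = growth at the plate median or of vehicle wells; lower values mean less growth of the strain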
Settings: S. cerevisiae deletion strains, growth OD

Measured: normalized growth

Cc1ccc(C(C)C)cc2c(C)ccc1-2
inactive: locus YAL013W, strain DEP1, active compounds read low 1 | locus YAL021C, strain ccr4, active compounds read low 1 | locus YAL026C, strain drs2, active compounds read low 1.02 | locus YAL030W, strain snc1, active compounds read low 1 | locus YBL061C, strain skt5, active compounds read low 1 | locus YBR009C, strain hhf1, active compounds read low 0.999 | locus YBR021W, strain FUR4, active compounds read low 1.01 | locus YBR023C, strain chs3, active compounds read low 1 | locus YBR171W, strain sec66, active compounds read low 1.02 | locus YBR229C, strain ROT2, active compounds read low 1 | locus YBR231C, strain swc5, active compounds read low 1 | locus YBR279W, strain paf1, active compounds read low 1.01 | locus YCL011C, strain gbp2, active compounds read low 1.01 | locus YCL016C, strain dcc1, active compounds read low 0.985 | locus YCL029C, strain bik1, active compounds read low 1.03 | locus YCL061C, strain MRC1, active compounds read low 1.01 | locus YCL069W, strain vba3, active compounds read low 0.996 | locus YCR088W, strain abp1, active compounds read low 1.01 | locus YDL005C, strain med2, active compounds read low 1.01 | locus YDL035C, strain GPR1, active compounds read low 1 | locus YDL040C, strain nat1, active compounds read low 0.99 | locus YDL074C, strain BRE1, active compounds read low 0.944 | locus YDL101C, strain DUN1, active compounds read low 0.991 | locus YDL134C, strain PPH21, active compounds read low 0.984 | locus YDL185W, strain tfp1, active compounds read low 1.02 | locus YDL192W, strain arf1, active compounds read low 1.02 | locus YDR001C, strain nth1, active compounds read low 1 | locus YDR069C, strain doa4, active compounds read low 1 | locus YDR101C, strain arx1, active compounds read low 1.02 | locus YDR137W, strain rgp1, active compounds read low 0.978 | locus YDR159W, strain sac3, active compounds read low 1.05 | locus YDR162C, strain NBP2, active compounds read low 1 | locus YDR195W, strain ref2 0.975 | locus YDR297W, strain sur2, active compounds read low 1 | locus YDR318W, strain mcm21, active compounds read low 1.01 | locus YDR334W, strain swr1, active compounds read low 1 | locus YDR335W, strain msn5, active compounds read low 0.997 | locus YDR388W, active compounds read low 1.03 | locus YDR392W, strain spt3, active compounds read low 0.906 | locus YDR502C, strain sam2, active compounds read low 1 | locus YEL003W, strain gim4, active compounds read low 0.998 | locus YEL037C, strain rad23, active compounds read low 1 | locus YEL061C, strain CIN8 (second series), active compounds read low 1 | locus YEL061C, strain CIN8, active compounds read low 0.998 | locus YER015W, strain faa2, active compounds read low 1 | locus YER016W, strain bim1, active compounds read low 1 | locus YER110C, active compounds read low 1.04 | locus YER111C, strain swi4, active compounds read low 1.01 | locus YER155C, strain BEM2 (second series), active compounds read low 0.998 | locus YER155C, strain BEM2, active compounds read low 1.01 | locus YER167W, strain BCK2, active compounds read low 0.988 | locus YFR010W, strain ubp6, active compounds read low 1.01 | locus YGL078C, strain dbp3, active compounds read low 1.02 | locus YGL086W, strain mad1, active compounds read low 0.994 | locus YGL167C, strain pmr1, active compounds read low 1.01 | locus YGL173C, strain kem1, active compounds read low 1.01 | locus YGL227W, strain vid30, active compounds read low 1.01 | locus YGL240W, strain doc1, active compounds read low 1.01 | locus YGL248W, strain PDE1, active compounds read low 1 | locus YGL253W, strain hxk2, active compounds read low 1.03 | locus YGR078C, strain PAC10, active compounds read low 0.948 | locus YGR135W, strain pre9, active compounds read low 1.03 | locus YGR252W, strain gcn5, active compounds read low 1.02 | locus YHR013C, strain ard1, active compounds read low 1.02 | locus YHR027C, strain rpn1, active compounds read low 1 | locus YHR030C, strain SLT2, active compounds read low 1 and 0.968 | locus YHR079C, strain IRE1 (second series), active compounds read low 1.02 | locus YHR079C, strain IRE1, active compounds read low 0.977 | locus YHR094C, strain hxt1, active compounds read low 1.02 | locus YHR129C, strain ARP1, active compounds read low 1 | locus YHR142W, strain chs7, active compounds read low 1.02 | locus YHR200W, strain rpn10, active compounds read low 1.02 | locus YIL066C, strain RNR3, active compounds read low 0.986 | locus YIL073C, strain SPO22, active compounds read low 1.09 | locus YIL125W, strain kgd1, active compounds read low 1.01 | locus YIR030C, strain dcg1, active compounds read low 1.02 | locus YJL092W, strain hpr5, active compounds read low 1 | locus YJL095W, strain BCK1 (second series), active compounds read low 1 | locus YJL095W, strain BCK1, active compounds read low 0.972 and 1.03 | locus YJL115W, strain asf1, active compounds read low 0.992 | locus YJL129C, strain trk1, active compounds read low 1.01 | locus YJL134W, strain LCB3, active compounds read low 1 | locus YJL154C, strain vps35, active compounds read low 0.999 | locus YJL164C, strain tpk1, active compounds read low 0.991 | locus YJL166W, strain qcr8, active compounds read low 0.994 | locus YJL168C, strain set2, active compounds read low 1.02 | locus YJL187C, strain SWE1 (second series), active compounds read low 0.995 | locus YJL187C, strain SWE1, active compounds read low 1.01
